PubChem BioAssay (NCATS)
Several values for one entry are separate records, joined by “and”; a condition that tells them apart may be missing. Identical values can stand only once. Inconclusive results are not listed. A call without a number means that no potency is given here. Activity calls are given as the source filed them. Unless noted, the call rests on the fitted dose curve; in most records, active means well fitted curve in the direction sought with a large enough effect; inconclusive means small, poorly fitted or top-dose-only effect, or another doubt; inactive means no such curve, though single readings can be large; an effect the other way counts as inactive or inconclusive.

Tests used:
[1] = Cell Viability - NIH 3T3 (AID 541); details: NIH 3T3 cell viability, qHTS; activity change, negative = cytotoxicity: at 92.2 µM (top of the series); further: nearly all actives have a fitted effect of over 25% in size; further: potency means the concentration at half of the fitted maximal effect
How it was run: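 Luminescent ATP signal (CellTiter-Glo) served as the viability read-out after NIH 3T3 cells were exposed to compounds over a concentration range for 40 hr at 37 °C. Hill-equation modelling of concentration-response data gave AC50.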

[2] = Cellular Toxicity (caspase-3) Mesangial (AID 660);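 further: combined caspase 3 and 7 activity read by Caspase-Glo luminescence; cells exposed to compound for 16 h before the caspase read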
How it was run: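 Mesangial cells, 1000/well, 5 h settle at 37 °C; compound 16 h, 37 °C; Caspase-Glo 3/7 reagent 20 min RT; luminescence. Norm.: DMSO = 0%, tamoxifen 100 uM = 100%. AC50, Hill fit.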

[3] = Cell Viability - LYMP2-004 (AID 966);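 further: cells exposed to compound for 24 h; nearly all actives have a fitted effect of over 65% in size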
How it was run: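 Cells seeded 2500/well, rested 5 hr at 37 C, dosed across a concentration series, incubated 24 hr at 37 C, then CellTiter-Glo added for 30 min at room temperature and luminescence read. Hill fitting gave AC50.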

[4] = Cell Viability - LYMP2-017 (AID 972);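 further: cells exposed to compound for 24 hours at 37 °C; nearly all actives have a fitted effect of over 55% in size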
How it was run: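 2500 cells/well, 5 h 37 C; cpd 24 h 37 C in complete medium; CellTiter-Glo, 30 min RT; luminescence (ATP). AC50 via Hill fit, qHTS.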

[5] = molecular target: Estrogen receptor (Homo sapiens) (UniProt P03372); experiment: qHTS assay for small molecule antagonists of estrogen receptor alpha signaling (AID 588513; active means well fitted curve in the direction sought with a large enough effect in the signal ratio, with a control signal flat, not every such curve was filed as active; the % refers to the signal ratio)
Sequence of Estrogen receptor (Homo sapiens) (P03372 whole entry, looked up): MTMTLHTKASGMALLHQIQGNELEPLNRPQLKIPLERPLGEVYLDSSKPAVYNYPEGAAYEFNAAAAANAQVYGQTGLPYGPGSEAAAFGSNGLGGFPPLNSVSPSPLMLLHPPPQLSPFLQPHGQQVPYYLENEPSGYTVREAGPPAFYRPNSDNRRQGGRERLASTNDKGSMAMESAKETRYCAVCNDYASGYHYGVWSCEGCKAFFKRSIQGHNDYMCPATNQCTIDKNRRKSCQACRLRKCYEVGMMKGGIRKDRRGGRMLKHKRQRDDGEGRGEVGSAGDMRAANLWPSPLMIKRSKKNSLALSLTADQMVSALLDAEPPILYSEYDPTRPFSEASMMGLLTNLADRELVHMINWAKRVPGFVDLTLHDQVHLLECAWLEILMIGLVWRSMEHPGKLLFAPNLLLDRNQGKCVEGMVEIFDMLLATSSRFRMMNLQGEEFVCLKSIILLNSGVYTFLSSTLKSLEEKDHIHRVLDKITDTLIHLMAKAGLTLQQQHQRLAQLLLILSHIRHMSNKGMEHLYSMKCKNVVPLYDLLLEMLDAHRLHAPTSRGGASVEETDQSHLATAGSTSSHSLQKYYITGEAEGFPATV
How it was run: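 ER-alpha-UAS-bla GripTite HEK 293 cells in medium with 2% charcoal/dextran-treated FBS were preincubated 4 h at 37 C, dosed with compound (1:2 titration), stimulated with 0.5nM 17-beta-estradiol for 18 h, then read by CCF4 beta-lactamase fluorescence.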

[6] = molecular target: Estrogen receptor (Homo sapiens) (UniProt P03372); experiment: qHTS assay for small molecule agonists of estrogen receptor alpha signaling (AID 588514; calls by dose curve; further: nearly all actives have a fitted effect of over 70% in size)
How it was run: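 Cells were plated at 5000/well, incubated 4 hrs at 37 C, dosed with compound titration series, incubated 18 hrs at 37 C, loaded with CCF4 dye for 2 hrs at RT, then fluorescence was read.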

[7] = molecular target: Glucocorticoid receptor (Homo sapiens) (UniProt P04150); experiment: qHTS assay for small molecule agonists of glucocorticoid receptor signaling (AID 588532; active means well fitted curve in the direction sought with a large enough effect in the signal ratio, with a control signal flat; the % refers to the signal ratio); details: HeLa MMTV-bla, beta-lactamase ratio, agonist, 18 h; stronger effect = higher value; percent of dexamethasone control, DMSO zero
Sequence of Glucocorticoid receptor (Homo sapiens) (P04150 whole entry, looked up): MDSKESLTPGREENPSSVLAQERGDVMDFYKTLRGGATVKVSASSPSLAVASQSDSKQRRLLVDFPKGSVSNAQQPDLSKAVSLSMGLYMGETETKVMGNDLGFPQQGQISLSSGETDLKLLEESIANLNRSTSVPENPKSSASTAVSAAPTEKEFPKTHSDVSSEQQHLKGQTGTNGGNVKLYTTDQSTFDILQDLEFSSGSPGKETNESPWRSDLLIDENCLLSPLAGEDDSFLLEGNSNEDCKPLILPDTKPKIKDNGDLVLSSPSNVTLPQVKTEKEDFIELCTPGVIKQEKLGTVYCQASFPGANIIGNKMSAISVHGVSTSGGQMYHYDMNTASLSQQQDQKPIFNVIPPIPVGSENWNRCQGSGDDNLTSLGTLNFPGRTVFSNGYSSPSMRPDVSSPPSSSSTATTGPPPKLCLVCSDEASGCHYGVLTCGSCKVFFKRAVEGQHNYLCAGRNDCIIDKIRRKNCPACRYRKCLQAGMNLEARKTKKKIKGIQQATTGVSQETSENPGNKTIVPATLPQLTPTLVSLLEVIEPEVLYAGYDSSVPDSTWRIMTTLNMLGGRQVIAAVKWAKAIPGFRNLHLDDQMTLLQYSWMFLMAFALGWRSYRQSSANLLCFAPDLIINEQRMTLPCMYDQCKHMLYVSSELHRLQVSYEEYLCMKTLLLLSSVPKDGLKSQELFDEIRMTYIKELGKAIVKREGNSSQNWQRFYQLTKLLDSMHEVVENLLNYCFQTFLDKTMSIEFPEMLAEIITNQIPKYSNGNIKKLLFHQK
How it was run: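 Agonist-mode qHTS: GRE-driven beta-lactamase in HeLa cells exposed 18 h to titrated compounds (up to 92 uM), then CCF4 ratio read after 2 h at RT; Hill-fitted EC50, efficacy relative to 0.1 uM dexamethasone.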

[8] = molecular target: Glucocorticoid receptor (Homo sapiens) (UniProt P04150); experiment: qHTS assay for small molecule antagonists of glucocorticoid receptor signaling (AID 588533; active means well fitted inhibition curve with a large enough effect in the signal ratio, with a control signal flat, not every such curve was filed as active; the % refers to the signal ratio;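 further: cells stimulated with 2 nM dexamethasone as agonist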)
How it was run: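 Antagonist-mode qHTS: compound titrations added to GRE-bla HeLa cells, then dexamethasone 2 nM final; 18 h, 37 C. CCF4 FRET fluorescence normalized to dexamethasone and DMSO; IC50 from Hill fit.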

[9] = molecular target: Peroxisome proliferator-activated receptor delta (Homo sapiens) (UniProt Q03181); experiment: qHTS assay for small molecule agonists of peroxisome proliferator-activated receptor delta signaling (AID 588534; calls by dose curve)
Sequence of Peroxisome proliferator-activated receptor delta (Homo sapiens) (Q03181 whole entry, looked up): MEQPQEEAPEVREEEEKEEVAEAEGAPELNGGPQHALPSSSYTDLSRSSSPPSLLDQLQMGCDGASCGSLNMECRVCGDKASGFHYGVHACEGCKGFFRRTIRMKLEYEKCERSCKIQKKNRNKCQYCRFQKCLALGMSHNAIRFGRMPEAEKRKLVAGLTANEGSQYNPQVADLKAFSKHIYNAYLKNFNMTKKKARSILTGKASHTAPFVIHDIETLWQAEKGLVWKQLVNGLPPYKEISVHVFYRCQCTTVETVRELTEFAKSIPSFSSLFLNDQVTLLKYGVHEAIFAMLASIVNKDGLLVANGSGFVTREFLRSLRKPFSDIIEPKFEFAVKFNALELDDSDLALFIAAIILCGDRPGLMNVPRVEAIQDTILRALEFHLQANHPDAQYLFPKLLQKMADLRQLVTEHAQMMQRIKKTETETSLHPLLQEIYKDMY
How it was run: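 Fluorescence from CCF4 substrate cleavage by beta-lactamase reporter, read 2 hrs at RT, measured agonist activity. Compounds were tested with 18 hrs exposure at 37 C. Concentration-response data fitted to Hill equation.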

[10] = qHTS assay for small molecule antagonists of peroxisome proliferator-activated receptor delta signaling (AID 588535; active means well fitted inhibition curve with a large enough effect in the signal ratio, with a control signal flat, not every such curve was filed as active; the % refers to the signal ratio;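 on max response: cells co-treated with a PPAR-delta agonist as stimulator during compound exposure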); details: HEK293T PPARd-UAS-bla, beta-lactamase FRET ratio, 18 h; 460 nm channel
How it was run: (§1)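 HEK293T PPAR-delta-UAS-bla cells, 4000/well, 2% charcoal/dextran FBS; 5 h 37 C; cpd titration; 18 h 37 C; CCF4 2 h RT; FI 460/530 nm; Hill fit → IC50, efficacy.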

[11] = molecular target: Peroxisome proliferator-activated receptor delta (Homo sapiens) (UniProt Q03181); experiment: as above
How it was run: as §1

[12] = molecular target: Peroxisome proliferator-activated receptor gamma (Homo sapiens) (UniProt P37231); experiment: qHTS assay for small molecule agonists of peroxisome proliferator-activated receptor gamma signaling (AID 588536; active means well fitted curve in the direction sought with a large enough effect in the signal ratio, with a control signal flat, not every such curve was filed as active; the % refers to the signal ratio)
Sequence of Peroxisome proliferator-activated receptor gamma (Homo sapiens) (P37231 whole entry, looked up): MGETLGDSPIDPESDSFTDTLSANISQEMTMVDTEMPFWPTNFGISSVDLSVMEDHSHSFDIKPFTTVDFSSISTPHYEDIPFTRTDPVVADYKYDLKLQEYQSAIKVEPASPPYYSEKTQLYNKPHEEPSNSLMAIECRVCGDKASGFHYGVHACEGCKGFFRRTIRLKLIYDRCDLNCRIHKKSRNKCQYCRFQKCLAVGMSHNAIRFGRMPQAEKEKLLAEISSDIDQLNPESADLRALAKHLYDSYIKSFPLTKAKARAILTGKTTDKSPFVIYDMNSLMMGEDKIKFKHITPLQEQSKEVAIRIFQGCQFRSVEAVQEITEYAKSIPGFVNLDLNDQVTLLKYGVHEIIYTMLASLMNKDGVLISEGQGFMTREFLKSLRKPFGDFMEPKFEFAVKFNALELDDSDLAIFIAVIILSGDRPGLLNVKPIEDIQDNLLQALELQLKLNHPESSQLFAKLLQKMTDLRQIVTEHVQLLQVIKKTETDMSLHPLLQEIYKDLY
How it was run: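 Ratiometric blue/green fluorescence (405 nm excitation; 460 and 530 nm emission) from CCF4-loaded HEK293 reporter cells serves as signal. Exposure to test compounds lasts 16 h at 37 C in medium containing 1% charcoal/dextran-treated serum.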

[13] = molecular target: Peroxisome proliferator-activated receptor gamma (Homo sapiens) (UniProt P37231); experiment: qHTS assay for small molecule antagonists of peroxisome proliferator-activated receptor gamma signaling (AID 588537; active means well fitted inhibition curve with a large enough effect in the signal ratio, with a control signal flat, not every such curve was filed as active; the % refers to the signal ratio;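 further: reporter cells co-stimulated with 50 nM rosiglitazone agonist during compound treatment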)
How it was run: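 Antagonist mode, beta-lactamase reporter in HEK293; charcoal/dextran FBS 1%; 3000 cells/well, 37 C 6-6.5 h; cpd titration + rosiglitazone 50 nM final, 16 h 37 C; CCF4, 2 h RT; 460/530 nm; Hill fit → IC50, efficacy.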

[14] = molecular target: Vitamin D3 receptor (Homo sapiens) (UniProt P11473); experiment: qHTS assay for small molecule agonists of vitamin D receptor signaling (AID 588543; calls by dose curve)
Sequence of Vitamin D3 receptor (Homo sapiens) (P11473 whole entry, looked up): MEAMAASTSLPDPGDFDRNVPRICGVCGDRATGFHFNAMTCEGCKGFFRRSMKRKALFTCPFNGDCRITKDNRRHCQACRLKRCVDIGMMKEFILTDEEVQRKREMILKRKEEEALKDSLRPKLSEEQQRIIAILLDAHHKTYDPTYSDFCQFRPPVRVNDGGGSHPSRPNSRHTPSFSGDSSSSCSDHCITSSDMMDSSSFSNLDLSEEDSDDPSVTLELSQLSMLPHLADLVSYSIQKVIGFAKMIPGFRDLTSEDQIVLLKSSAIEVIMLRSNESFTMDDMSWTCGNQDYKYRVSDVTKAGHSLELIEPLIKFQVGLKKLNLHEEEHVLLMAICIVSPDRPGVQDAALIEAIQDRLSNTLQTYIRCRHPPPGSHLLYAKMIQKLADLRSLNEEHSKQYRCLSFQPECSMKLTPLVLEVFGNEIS
How it was run: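 GeneBLAzer VDR-UAS-bla HEK293T cells in 2% charcoal-stripped FBS medium were dosed with compound titrations for 16 h at 37 °C; CCF4 β-lactamase readout (405 nm ex, 460/530 nm em). EC50 and efficacy from Hill fits, normalized to 50 nM calcitriol (100%) and DMSO (0%).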

[15] = molecular target: Thyroid hormone receptor beta (Homo sapiens) (UniProt P10828); experiment: qHTS assay for small molecule antagonists of thyroid hormone receptor beta signaling (AID 588547; active means well fitted inhibition curve with a large enough effect in the signal ratio, with a control signal flat, not every such curve was filed as active; the % refers to the signal ratio;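 further: cells stimulated with 0.4 nM T3 agonist during compound exposure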); details: TR-UAS-bla HEK293, beta-lactamase ratio, antagonist mode, 18 h
Sequence of Thyroid hormone receptor beta (Homo sapiens) (P10828 whole entry, looked up): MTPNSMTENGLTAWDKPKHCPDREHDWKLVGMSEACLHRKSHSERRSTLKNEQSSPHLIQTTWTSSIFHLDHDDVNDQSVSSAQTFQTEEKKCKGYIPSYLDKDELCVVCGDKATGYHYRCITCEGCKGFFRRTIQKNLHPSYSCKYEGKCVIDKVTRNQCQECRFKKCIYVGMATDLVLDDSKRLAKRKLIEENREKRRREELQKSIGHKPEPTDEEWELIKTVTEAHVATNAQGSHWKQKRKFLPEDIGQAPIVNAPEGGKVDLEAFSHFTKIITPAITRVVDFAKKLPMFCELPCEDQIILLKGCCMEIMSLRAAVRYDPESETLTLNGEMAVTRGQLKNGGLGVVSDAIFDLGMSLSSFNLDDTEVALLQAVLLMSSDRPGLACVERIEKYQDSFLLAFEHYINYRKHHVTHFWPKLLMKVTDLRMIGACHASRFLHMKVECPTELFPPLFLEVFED
How it was run: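 Inhibition of T3-driven (0.4nM final) beta-lactamase reporter activity was measured over 0.59 nM to 92 uM compound after 18 h at 37 C. The cells were GripTite HEK293 TR-UAS-bla in charcoal/dextran-stripped serum, with CCF4 ratio read-out and IC50 from Hill fits.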

[16] = qHTS assay for small molecule antagonists of the retinoid-related orphan receptor gamma (ROR-gamma) signaling pathway - cell viability counter screen (AID 720652; active means well fitted curve in the direction sought with a large enough effect in the repeat runs; an effect the other way counts as inactive or inconclusive;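 further: compound exposure lasted 16 hr before ATP read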)
How it was run: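 Luminescence from CellTiter-Glo after 30 min at room temperature reported cellular ATP as the cytotoxicity measure. Cells were the CHO reporter line with doxycycline-induced ROR-gamma expression, exposed to compound for 16 hr at 37 C.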

[17] = molecular target: Vitamin D3 receptor (Homo sapiens) (UniProt P11473); experiment: qHTS assay for small molecule antagonists of vitamin D receptor signaling (AID 588541; calls by dose curve;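 further: receptor activated by calcitriol during compound treatment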)
How it was run: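 Antagonist-mode beta-lactamase reporter assay: HEK293T VDR-UAS-bla cells were exposed to titrated compound alongside 1-alpha,25-dihydroxyvitamin D3 at 3 nM final for 16 h. Values were normalized to the 50 nM agonist control and DMSO basal, with IC50 and efficacy from Hill equation fits.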

[18] = qHTS assay for small molecule activators of the nuclear factor-kappa B (NF-kB) signaling pathway (AID 651749; active means well fitted activation curve with a large enough effect in the signal ratio; the % refers to the signal ratio); details: NF-kB-bla ME-180 cells, beta-lactamase FRET ratio, 16 h; stronger effect = higher value
How it was run: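 Readout: beta-lactamase reporter driven by an NF-kB response element, detected fluorescently as loss of FRET. Cells were the ME-180 line, treated 16 hr at 37C with pin-transferred compound.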

[19] = qHTS assay for small molecule agonists of the antioxidant response element (ARE) signaling pathway measured by Nrf2-dependant transcriptional activity (AID 720636; active means well fitted curve in the direction sought with a large enough effect in the repeat runs; an effect the other way counts as inactive or inconclusive)
How it was run: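 Nrf2-dependent transcription read as ONE-Glo luciferase signal from ARE-luc HepG2 reporter cells after 16 hr compound treatment at 37 C, 5% CO2, in assay medium with 1% dialyzed FBS.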

[20] = qHTS assay for small molecule agonists of the antioxidant response element (ARE) signaling pathway (AID 651741; active means well fitted activation curve with a large enough effect in the signal ratio; the % refers to the signal ratio)
How it was run: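 Quantitative HTS in HepG2 cells stably expressing an ARE-beta-lactamase reporter; 16 h compound exposure at 37 C, followed by 2 h room-temperature incubation with LiveBLAzer B/G FRET substrate and fluorescence measurement.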

Structure (SMILES)	Potency [1]	outcome [2]	Potency [3]	Potency [4]	Potency [5]	Potency [6]	activation [7]	outcome [8]	outcome [9]	max response [10] [%]	outcome [11]	outcome [12]	Potency [13]	outcome [14]	activity change % (negative = inhibition) [15]	Potency [16]	outcome [17]	activation [18]	Potency [19]	Potency [20]
CCCCCCCCCCCCCl	inactive	inactive	inactive	inactive	inactive	inactive	2.7% (inactive)	inactive	inactive	10.4	inactive	inactive	inactive	inactive	-6.1% (inactive)	inactive				
c1ccoc1		inactive	inactive	inactive	inactive	inactive	-5.47% (inactive)	inactive	inactive				inactive	inactive	20.3% (inactive)	inactive	inactive	0.149% (inactive)	inactive	
CCOC(=O)CC(SP(=O)(OC)OC)C(=O)OCC (stereo not drawn)		inactive	inactive				2.95% (inactive)	inactive	inactive			inactive	inactive			inactive		-1.06% (inactive) and 1.21% (inactive)		
CN(C)C(=O)Cl	inactive	inactive	inactive		inactive	inactive	12.7% (inactive)	inactive	inactive	-22.3	inactive	inactive	inactive		-23.4% (inactive)	inactive	inactive		inactive	inactive
ClC(Cl)Br	inactive	inactive	inactive	inactive	inactive	inactive	-5.41% (inactive)	inactive	inactive	-6.86	inactive		inactive	inactive	9.06% (inactive)	inactive	inactive		inactive	
N#C/C(N)=C(/N)C#N	inactive	inactive	inactive	inactive	inactive	inactive	-0.556% (inactive)	inactive	inactive			inactive	inactive	inactive	-2.94% (inactive)	inactive	inactive		inactive	
Nc1ccc([N+](=O)[O-])cc1[N+](=O)[O-]	10 µM (active)	inactive	inactive	inactive	inactive	inactive		inactive	inactive				inactive		0.221% (inactive)		inactive		inactive	
[O-][Cl+]O	inactive	inactive	inactive	inactive	inactive	inactive	9.28% (inactive)		inactive			inactive				inactive	inactive		inactive	
[N-]=[N+]=[N-]		inactive		inactive	inactive	inactive	-7.88% (inactive)		inactive			inactive			7.76% (inactive)	inactive	inactive	0.007% (inactive)	inactive	inactive
C/C=C/C=O	inactive	inactive	inactive	inactive			3.01% (inactive)					inactive	inactive	inactive	-1.85% (inactive)	inactive	inactive	0.438% (inactive)		
S=C1NCCN1	inactive	inactive	inactive									inactive	inactive	inactive	-23.2% (inactive) and -6.83% (inactive)	inactive		0.43% (inactive) and 0.618% (inactive)		
